# According to PubChem BioAssay AID686970 (National Center for Advancing Translational Sciences (NCATS), 2013):
# The campaign covered roughly 360,000 compounds. About 6,000 (1.7%) were called active. About 8% were inconclusive and are not listed. The full list was thinned out, with actives kept by preference. A number with no mark means an inactive call. Calls come from the whole dose curve; as a rule, active = well fitted cell-killing curve with a large enough effect; inconclusive = small, poorly fitted or top-dose-only effect, or effect the other way; inactive = flat fitted curve, though single readings scatter.
# Assay: qHTS for induction of synthetic lethality in tumor cells producing 2HG: qHTS for the HT-1080-NT fibrosarcoma cell line;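 note: NT is the 2HG producing partner of a matched IDH1 knockdown line; nearly all actives have a fitted effect of over 55% in size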;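 for activity, negative = less viability: 0% = DMSO-treated cells and -100% = media-only wells without cells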
# Conditions: HT-1080-NT fibrosarcoma viability, CellTiter-Glo ATP luminescence, 48 h; series mostly up to 46.1 µM; activity, negative = less viability: at the top concentration
# Method in brief: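 A 48-hour cytotoxicity screen used HT-1080-NT cells plated 2 hours before compound delivery. ATP-based CellTiter-Glo luminescence measured viability, normalized to DMSO and no-cell controls.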
# Potency is the fitted concentration of half-maximal effect.
Compound,"activity, negative = less viability [%]",Potency
CC(NC(=O)c1ccc(N2CCNCC2)c([N+](=O)[O-])c1)C12CC3CC(CC(C3)C1)C2 (centres undefined),–,16.4 µM (active)
CC1(C(=O)Nc2ccc3c(c2)OCCO3)CN(S(C)(=O)=O)CC(=O)N1Cc1cccc(F)c1 (centres undefined),0.746,–
OC(c1ccccc1)c1nc(-c2cnc3ccccc3c2)cs1 (centres undefined),2.55,–
CNc1cc(-c2c(OC)cccc2OC)ncn1,6.96,–
NC(=O)CSc1nnc(NC(=O)c2ccc3ccccc3c2)s1,10.5,–
O=C(Nc1nnc(S(=O)(=O)N2CCCCCC2)s1)c1cccc(Br)c1,–,23.1 µM (active)
C=CCn1c2c(c3ccccc31)CCC2,7.69,–
CCc1nc2c(OCc3ccc(F)c(F)c3)cccn2c1N(C)C(=O)c1ccco1,1.64,–
COc1ccc(C(CNC(=O)c2ccc(OCc3cscn3)cc2)N2CCCC2)cc1 (centres undefined),-5.47,–
COc1cccc(C(O)c2ncc(-c3ccc4ccccc4c3)[nH]2)c1 (centres undefined),-8.84,–
CCOC1=C2CN(S(=O)(=O)c3ccc(C)cc3)[C@H](c3cccs3)C[C@H]2[C@H]2C(=O)N(c3ccccc3)C(=O)[C@H]2C1,14.8,–
O=C(NCc1cccnc1)c1ccc2nc([C@@H]3O[C@H](CO)[C@H](O)[C@H](O)[C@H]3O)[nH]c2c1,28.8,–
O=C1c2ccccc2C(=O)N1CCC#Cc1ccc2cc(C3(O)CCCCC3)oc(=O)c2c1,20.5,–
COc1ccc(Nc2ccc3ccccc3c2)cc1,-25.9,–
COc1ccccc1Cc1c(-c2ccc(Cl)cc2)nc2c3ccccc3ccn12,4.95,–
COc1ccc(C(=O)N2CCCCC2c2cc(C(=O)Nc3ccc(F)c(Cl)c3)no2)cc1 (centres undefined),-21.2,–
O=C(NCCc1ccccc1)C1CCN(S(=O)(=O)c2ccc(Br)s2)CC1,0.419,–
CC(C)C1Cc2[nH][nH]c(=O)c2C(c2ccc(Cl)cc2)O1 (centres undefined),13.4,–
COc1ccc(OC)c(NC(=O)C2CCCN2S(=O)(=O)c2ccc3c(c2)CC(C)N3C(C)=O)c1 (centres undefined),1.98,–
COc1ccc(CC(N)c2csc(NC(=O)Nc3ccc(C(C)C)cc3)n2)cc1 (centres undefined),–,18.4 µM (active)
CCCCN(C=O)c1c(CC)nc2c(OCc3ccccc3C(=O)OC)cccn12,-26.4,–
COc1cc(C(=O)N2CCOC23CCN(Cc2ccccc2)CC3)cc(OC)c1OC,0.0161,–
COc1cc(/C=N/Nc2nc3ccccc3s2)ccc1O,–,20.6 µM (active)
CCCOc1ccc(C(=O)C(CCC(CNCC)C(=O)c2ccc(OCCC)cc2)CNCC)cc1 (centres undefined),–,16.4 µM (active)
CC1(C(=O)NS(=O)(=O)c2cccc(OC(F)F)c2)CCN1C(=O)COc1ccc(Cl)cc1 (centres undefined),20.8,–
COc1ccc(C(C)C)cc1-c1ccc2nncn2c1,2.86,–
CCC(C)CN1C(=O)CN(S(C)(=O)=O)CC1(C)C(=O)Nc1ccc2c(c1)OCCO2 (centres undefined),–,inactive
Cc1cccc(-n2ncc3c(=O)[nH]c(SCC(=O)Nc4cc(C)on4)nc32)c1,9.3,–
CC1=CC(C)(C)NC(=S)N1c1ccccc1,–,11.2 µM (active)
